The values that follow come from PubChem BioAssay (Tox21).

Assay [1] in a line: qHTS assay to identify small molecule agonists of the constitutive androstane receptor (CAR) signaling pathway - cell viability counter screen (AID 1224836). Also: nearly all actives have a fitted effect of over 45% in size. The essentials: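 Fluorescence from CellTiter-Fluor indicates live cells after 23 h exposure. The human hepatoma line expresses hCAR and a CYP2B6-2.2kb reporter. Incubation medium contains 0.75 uM PK11195 (final).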
Assay [2] concerns the target Nuclear receptor subfamily 1 group I member 3 (Homo sapiens) (UniProt Q14994). As to the kind of experiment: qHTS assay to identify small molecule antagonists of the constitutive androstane receptor (CAR) signaling pathway (AID 1224838).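 Also: HepG2 cells stably expressing hCAR with CYP2B6 luciferase reporter stimulated by CITCO; nearly all actives have a fitted effect of over 40% in size.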 Also: potency is read from the fitted curve at half-maximal effect. Put shortly:
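Antagonist mode used CITCO at a final 50 nM to activate CAR in human hepatoma HepG2 cells carrying stable hCAR and a 2.2 kb CYP2B6 promoter-luciferase construct. Compounds were tested at 15 concentrations over 24 h, with luminescence as the end point.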

The target is the same in assay [3]. Nature of the assay: qHTS assay to identify small molecule agonists of the constitutive androstane receptor (CAR) signaling pathway (AID 1224839). Also: nearly all actives have a fitted effect of over 15% in size. Also: potency is read from the fitted curve at half-maximal effect. Put shortly:
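Stable hCAR/CYP2B6-2.2kb HepG2 line in DMEM with 10% FBS; compounds (15 concentrations) and 0.75 uM PK11195 final, 24 h at 37 C/5% CO2, then ONE-Glo luminescence after 30 min.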

Assay [4] is described as follows: qHTS assay to identify small molecule agonists of the estrogen related receptor signaling pathway with the pleiotropic PPARgamma coactivator (PGC) from Tox21 10K library (AID 1224842). Also: nearly all actives have a fitted effect of over 15% in size. Put shortly:
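PGC/ERR reporter cells (NTP line) were seeded 2,000 per well, rested 6 h at 37 C/5% CO2, then pin-dosed with compounds in DMSO for 18 h at 37 C; luciferase read by One-Glo luminescence after 30 min at room temperature.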

Assay [5] addresses Thyrotropin receptor (Homo sapiens) (UniProt P16473). Nature of the assay: qHTS assay to identify small molecule agonists of the thyroid stimulating hormone receptor (TSHR) signaling pathway (AID 1224843; calls by dose curve; also: nearly all actives have a fitted effect of over 45% in size). The essentials:
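Compounds are titrated over 15 concentrations, in triplicate, onto TSHR-HEK293 cells seeded at 800/well. Plates sit 30 min at room temperature before cAMP-d2 and anti-cAMP cryptate are added; signal is read after a further hour.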

Assay [6] in a line: qHTS assay to identify small molecule agonists of the hypoxia (HIF-1) signaling pathway - cell viability counter screen (AID 1224844; calls by dose curve; also: nearly all actives have a fitted effect of over 50% in size; also: potency is read from the fitted curve at half-maximal effect). The essentials:
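Cytotoxicity was measured in parallel with the HRE-driven beta-lactamase readout: after 17 hrs of compound exposure at 37C, HRE-bla ME-180 cells received CellTiter-Glo and luminescence was recorded 30 min later.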

Assay [7] in a line: qHTS assay to identify small molecule agonists of H2AX - cell viability counter screen (AID 1224847; calls by dose curve; also: top concentration of the series differs between compounds; nearly all actives have a fitted effect of over 30% in size). The essentials:
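Viability of CHO-K1 (wild type) cells after 3 hr compound exposure was measured by CellTiter-Glo luminescence.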

Assay [8] can be described thus: qHTS assay to identify small molecule agonists of the estrogen related receptor (ERR) signaling pathway from Tox21 library (AID 1224849; calls by dose curve; also: nearly all actives have a fitted effect of over 15% in size). The following applies: ERR reporter cell line, ONE-Glo luciferase, 18 h; at 92.4 µM (top of the series) unless noted. Put shortly:
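Cells carrying the ERR reporter were plated and allowed to settle for 6 h, exposed to library compounds for 18 h at 37 C, then lysed with ONE-Glo and luminescence measured.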

The nature of assay [9]: qHTS RealTime-Glo MT Cell Viability Assay in HepG2 cells - 24 hour (AID 1224867). Also: nearly all actives have a fitted effect of over 50% in size. Also: potency is read from the fitted curve at half-maximal effect. Put shortly:
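qHTS, HepG2, 600 cells/well, RealTime-Glo (NanoLuc + prosubstrate) added with cells; 5 h preincubation; DMSO compound addition; 37 C; luminescence at 0/8/16/24/32/40 h.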

Assay [10] can be described thus: A CellTox Green Cytotoxicity Assay to monitor cytotoxicity in HEK293 cells - 0 hour (AID 1224869). Also: nearly all actives have a fitted effect of over 50% in size. The essentials: (§1)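 Cells (HEK293, 600/well) and dye reagent are dispensed together. After 5 h at 37 C, 23 nL compound is pinned in. Plates stay at 37 C for 40 h with fluorescence read at 0h, 8h, 16h, 24h, 32h and 40h.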
Assay [11] is described as follows: qHTS RealTime-Glo MT Cell Viability Assay in HepG2 cells - 40 hour (AID 1224870). Also: nearly all actives have a fitted effect of over 50% in size. Put shortly: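 HepG2 cells mixed with RealTime-Glo MT reagents (NanoLuc plus cell-permeant prosubstrate) were seeded at 600 cells/well, incubated 5 h at 37 C/5% CO2, then pinned with compounds in DMSO; nonlytic luminescence tracked viability during 40 h treatment.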
The nature of assay [12]: A CellTox Green Cytotoxicity Assay to monitor cytotoxicity in HEK293 cells - 40 hour (AID 1224871). Also: nearly all actives have a fitted effect of over 45% in size. Put shortly:
as §1

Assay [13] is described as follows: qHTS RealTime-Glo MT Cell Viability Assay in HEK293 cells - 16 hour (AID 1224872). The essentials: (§2)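 Assay medium contained NanoLuc luciferase plus cell-permeant prosubstrate, added with HEK293 cells at 600 cells/well. After 5 h at 37 C/5% CO2 compounds were added; plates stayed at 37 C for 40 h with serial luminescence reads.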
Assay [14] is described as follows: qHTS assay to identify small molecule antagonists of the constitutive androstane receptor (CAR) signaling pathway - cell viability counter screen (AID 1224837). Also: nearly all actives have a fitted effect of over 45% in size. Put shortly: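 Viability was measured with CellTiter-Fluor in a HepG2 line carrying stably transfected hCAR and a CYP2B6-2.2kb construct. Cells were exposed for 23 hr at 37 C to 15 compound concentrations with 50 nM CITCO as agonist.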

Assay [15] can be described thus: qHTS assay to identify small molecule antagonists of the estrogen related receptor signaling pathway with the pleiotropic PPARgamma coactivator (PGC) from Tox21 10K library - cell viability counter screen (AID 1224840; active = well fitted cell-killing curve with a large enough effect in the repeat runs, not every such curve was filed as active; also: nearly all actives have a fitted effect of over 40% in size). The essentials:
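Multiplexed viability counter screen in the PGC/ERR cell line: cells treated with DMSO-dissolved compounds for 17.5 hours at 37 C, then viability measured as CellTiter-Fluor fluorescence.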

The nature of assay [16]: qHTS assay to identify small molecule antagonists of the estrogen related receptor signaling pathway with the pleiotropic PPARgamma coactivator (PGC) from Tox21 10K library (AID 1224841; call rule not given here; also: potency is read from the fitted curve at half-maximal effect). The essentials: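 Steps: plate 2,000 PGC/ERR cells per well; incubate 6 h at 37 C with 5% CO2; transfer compounds from DMSO stocks by pin tool; incubate 18 h at 37 C; add One-Glo; measure luminescence 30 min later.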

Assay [17] is described as follows: qHTS assay to identify small molecule agonists of H2AX (AID 1224845; active = well fitted activation curve with a large enough effect in the signal ratio in the repeat runs, not every such curve was filed as active; the % refers to the signal ratio). Put shortly:
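Wild-type CHO-K1 cells plated overnight, then exposed 3 hr at 37C to compounds at 15 concentrations (0.76% DMSO). Lysed, then HTRF anti-pH2AX(S139)-cryptate/anti-H2AX-d2 detection after 24 hr at room temperature; emissions 665 and 620 nm.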

Assay [18] in a line: qHTS assay to identify small molecule agonists of the hypoxia (HIF-1) signaling pathway (AID 1224846; active = well fitted activation curve with a large enough effect in the signal ratio in the repeat runs, not every such curve was filed as active; the % refers to the signal ratio). The essentials:
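Compounds from the Tox21 10K library, dissolved in DMSO, are tested for induction of a hypoxia response element–controlled beta-lactamase reporter in ME-180 cells. Exposure lasts 17 hrs at 37C after a 5 hr settling period, followed by CCF4-AM FRET substrate.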

Assay [19] can be described thus: qHTS assay to identify small molecule antagonists of the estrogen related receptor (ERR) signaling pathway from Tox21 library (AID 1224848). Also: nearly all actives have a fitted effect of over 50% in size. Also: potency is read from the fitted curve at half-maximal effect. The essentials: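 First, 2,000 ERR cells per well were plated and held 6 h at 37 C/5% CO2. Next, compounds in DMSO were pinned in and left 18 h at 37 C. Finally, ONE-Glo was added and luminescence read after 30 min at room temperature.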

Assay [20] can be described thus: qHTS RealTime-Glo MT Cell Viability Assay in HEK293 cells - 32 hour (AID 1224868). The essentials:
as §2

Unmarked numbers belong to inactive results. Records with an inconclusive call do not appear. Calls of active or inactive are those of the source. Unless noted, calls follow the shape of the dose curve; as a rule, active = well fitted curve in the direction sought with a large enough effect in the repeat runs; inconclusive = weak or mixed curves; inactive = no such curve, though single readings can be large; an effect the other way counts as inactive or inconclusive.
% is scaled to controls: 0 for no effect and ±100 for the full control effect.

Chain of Thyrotropin receptor (Homo sapiens) (P16473 whole entry, looked up): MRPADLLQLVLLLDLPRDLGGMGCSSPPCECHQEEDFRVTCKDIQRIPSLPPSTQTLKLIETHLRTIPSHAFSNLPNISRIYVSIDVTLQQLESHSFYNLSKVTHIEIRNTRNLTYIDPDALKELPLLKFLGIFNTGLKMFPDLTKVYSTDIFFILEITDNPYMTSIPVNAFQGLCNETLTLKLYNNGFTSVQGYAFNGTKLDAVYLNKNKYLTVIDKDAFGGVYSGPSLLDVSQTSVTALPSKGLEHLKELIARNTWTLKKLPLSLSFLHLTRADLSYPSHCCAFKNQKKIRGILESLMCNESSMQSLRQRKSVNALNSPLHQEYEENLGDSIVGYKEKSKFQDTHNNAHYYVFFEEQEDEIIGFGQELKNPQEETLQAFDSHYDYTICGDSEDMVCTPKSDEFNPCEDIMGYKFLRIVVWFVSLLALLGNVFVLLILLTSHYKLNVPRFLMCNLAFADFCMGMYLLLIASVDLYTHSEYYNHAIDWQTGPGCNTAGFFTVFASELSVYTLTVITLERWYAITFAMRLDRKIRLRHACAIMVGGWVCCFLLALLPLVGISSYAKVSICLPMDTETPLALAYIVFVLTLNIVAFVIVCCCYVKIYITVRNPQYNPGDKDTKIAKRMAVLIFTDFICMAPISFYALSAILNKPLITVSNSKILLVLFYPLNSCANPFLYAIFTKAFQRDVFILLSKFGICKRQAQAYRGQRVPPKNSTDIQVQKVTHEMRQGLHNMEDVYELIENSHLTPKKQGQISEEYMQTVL
Chain of Nuclear receptor subfamily 1 group I member 3 (Homo sapiens) (Q14994 whole entry, looked up): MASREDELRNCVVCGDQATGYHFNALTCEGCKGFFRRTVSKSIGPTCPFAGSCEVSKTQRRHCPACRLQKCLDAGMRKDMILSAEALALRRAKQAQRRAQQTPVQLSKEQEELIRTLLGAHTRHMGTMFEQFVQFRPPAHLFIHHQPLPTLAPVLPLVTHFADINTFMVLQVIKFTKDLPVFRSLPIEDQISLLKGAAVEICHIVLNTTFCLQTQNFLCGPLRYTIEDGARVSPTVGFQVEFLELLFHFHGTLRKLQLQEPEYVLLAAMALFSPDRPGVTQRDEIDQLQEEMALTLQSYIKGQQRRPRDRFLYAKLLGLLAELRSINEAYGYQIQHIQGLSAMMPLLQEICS

As for `O=C(OCC1CO1)C1CCCCC1C(=O)OCC1CO1` (stereo not drawn), the Potency entry in assay [1], in assay [2], in assay [3], in [4], in [5] and in [6] was “inactive” each time. In addition, the Potency entry in assay [7], in assay [9], in assay [10], in [11], in assay [12] and in assay [13] was “inactive” throughout. For the same compound, in assay [8], the activity change, positive = activation was -46.8%.
With `O=C1c2ccccc2Cc2ccccc21`, the Potency result in [14], in assay [2], in assay [15], in assay [16], in assay [5] and in assay [6] was “inactive” in each case. The Potency entry in [17], in assay [18], in [7], in assay [9], in assay [10] and in assay [11] was “inactive” each time. In addition, the Potency result in assay [12] and in assay [13] was “inactive” in each case. Further, the Potency in [3] is 21.8 µM (active). Moreover, in assay [8], the activity change, positive = activation is -18.6%.
Take `COCCCC/C(=N\OCCN)c1ccc(C(F)(F)F)cc1`: the Potency entry in [14], in assay [2], in assay [3], in [15], in assay [4] and in assay [5] was “inactive” each time. Also, the Potency result in assay [17], in [18], in assay [7], in assay [19], in assay [9] and in [10] was “inactive” each time. In addition, the Potency entry in [11] and in assay [12] was “inactive” throughout. The Potency in [16] was 2.98 µM (active). In addition, the activity change, positive = activation in assay [8] is -2.43% [at 42.5 µM].
With `O=c1[nH]sc2cc(Cl)ccc12`, the Potency entry in assay [14], in assay [3], in assay [15], in assay [4], in assay [5] and in [17] was “inactive” in each case. The Potency result in assay [7], in [20], in [10] and in assay [12] was “inactive” throughout. For the same compound, the Potency in assay [2] was 0.001 µM (active); in assay [16], 0.298 µM (active); in assay [6] it was 0.535 µM (active); in assay [19], 0.106 µM (active); in assay [9], 26.8 µM (active). Besides, the activity change, positive = activation in assay [8] was -42.9% [at 42.5 µM].
In the case of `Cc1onc(-c2c(Cl)cccc2Cl)c1C(=O)N[C@@H]1C(=O)N2[C@@H]1SC(C)(C)[C@@H]2C(=O)O`, the Potency result in [14], in [2], in assay [3], in [15], in assay [16] and in assay [4] was “inactive” in each case. The Potency result in [17], in [7], in assay [19], in [9], in [20] and in assay [10] was “inactive” throughout. Also, the Potency result in assay [11], in assay [12] and in assay [13] was “inactive” throughout. Also, the activity change, positive = activation in assay [8] was -4.23% [at 42.5 µM].
On to `OCc1c[nH]c2ccccc12`, for which the Potency result in assay [14], in [2], in assay [15], in assay [4], in assay [9] and in assay [10] was “inactive” throughout. Also, the Potency result in assay [11] was “inactive”. The figures for the Potency in assay [3], in assay [16] and in assay [19] were 30.6 µM (active), 3.44 µM (active) and 13.7 µM (active), respectively. Besides, the activity change, positive = activation in assay [8] is -39.5%.
Turning to `Oc1ccc2c(c1)-c1ccccc1C2`, the Potency entry in assay [14], in assay [2], in assay [15], in assay [16], in [4] and in [5] was “inactive” throughout. The Potency entry in assay [6], in assay [17], in assay [18], in assay [7], in assay [9] and in assay [10] was “inactive” each time. Further, the Potency entry in [13] was “inactive”. Besides, the Potency in assay [3] was 54.5 µM (active). For the same compound, the activity change, positive = activation in assay [8] is -22%.
